Laboratory results published in PubChem BioAssay AID449764 (Southern Research Specialized Biocontainment Screening …, 2010).
The campaign covered roughly 2,300 compounds. About 1,700 (74%) were called active. So high a share suggests a set chosen from earlier hits. The list shows a part of the results. Results with a measured potency or affinity are listed apart. A number with no mark means an inactive call. How the calls were made is not given here.

Assay: Mycobacterium tuberculosis H37Rv growth inhibition, no glycerol, confirmatory dose response (AID 449764);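 further: growth read after 7 days of incubation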
Conditions: series mostly up to 100 µM; inhibition: at the top concentration

SMILES | inhibition
O=C(c1ccc(C#Cc2ccccc2)o1)N1CCN(c2ccccn2)CC1 | 0.6%
O=C(O)Cc1cnc[nH]1 | -6.39%
Cc1cc(/C=C/C(=O)O)c(C)n1-c1ccc(Cl)cc1 | -10.7%
O=C(CCN1C(=O)C2C3C=CC(C3)C2C1=O)Oc1ccc2ccccc2c1 (configuration not stated) | 2.23%
Cc1cc(C2=NNC(=NC3CCCCC3)SC2)c(C)n1-c1c(C)n(C)n(-c2ccccc2)c1=O | -2.3%
COC(=O)c1cccc(OC(N)=O)c1 | -19.5%
CCOc1ccc(-n2c(O)c(/C=N/Nc3nnc(C)c(=O)[nH]3)c3ccccc3c2=O)cc1 | 2.23%
COc1cccc(NC(=O)Nc2nc(SC(C)(C)C)ns2)c1 | 11.6%
CN(C)S(=O)(=O)c1cccc(NC(=O)CCc2nc3sc4c(c3c(=O)[nH]2)CCCC4)c1 | -3.1%
Nc1ccc(-c2nc3ccc(-c4nc5ccccc5o4)cc3[nH]2)cc1 | 13.2%
CC(C)(C)c1nc(SCC(=O)Nc2nc3c(s2)CCCC3)c2ccccc2n1 | -2.53%
O=C(Nc1cc(Oc2ccccc2)cc([N+](=O)[O-])c1)C12CC3CC(C1)CC(n1cnc(Cl)n1)(C3)C2 | 15.2%
C/C(=N\NC(=O)c1cc2c(s1)CCC(C)C2)c1ccncc1 (configuration not stated) | 4.95%
CCC1(c2ccccc2)NC(=O)N(CC(=O)Nc2ccc(S(=O)(=O)NC3=NCCCCC3)cc2)C1=O (configuration not stated) | -1.06%
Nc1cc(C(=O)OCC(=O)NNC(=O)c2cccs2)ccc1Cl | 4.43%
CSc1ccc(CNC(=O)C2Cc3cc(S(=O)(=O)N4CCCCC4)ccc3N2C(C)=O)cc1 (configuration not stated) | 6.47%
Nc1ncc2[nH]cnc2n1 | 1.24%
O=C(COc1cc(O)c2c(=O)c3ccccc3oc2c1)OCc1ccccc1 | 2.32%
CCCc1ccc(OCc2ccccc2)c2c(=O)cc(C(=O)OCC)oc12 | 2.09%
O=C(c1cc([N+](=O)[O-])ccc1N1CCOCC1)N1CCN(S(=O)(=O)c2cc(Cl)ccc2Cl)CC1 | 0.57%
Cc1ccc(NC(=O)C2CCN(S(=O)(=O)c3ccc4c(c3)NC(=O)C(C)S4)CC2)c(Cl)c1 (configuration not stated) | -2.4%
COc1ccc2c(C)nc(Nc3nc(C)c(C)c(=O)[nH]3)nc2c1 | -52.9%

SMILES | inhibition
COc1ccc(Oc2ccc(N/C=C/C(=O)C(C)(C)C)cc2)cc1 | -1.41%
COc1ccc(N/C=C/c2nc(SC)nnc2C)cc1 | -3.67%
CCCOc1ccc(C(=O)c2nc3c(n2O)CCCCC3)cc1 | 6.51%
CCCc1ncc(CN2CCCC(C(=O)Nc3ccc(-c4cccc(OC)c4)cc3)C2)cn1 (configuration not stated) | 2.45%
N/C(=N\OC(=O)CCC1CCCC1)c1cccc([N+](=O)[O-])c1 | -9.85%
Cc1ccccc1C(=O)Nc1ccc(N(C)C)c2ccccc12 | 5.34%
O=C(N/N=C/c1ccc(Br)s1)c1cccs1 | -0.24%
CCn1nnc(-c2ccc(N)cc2)n1 | -13.6%
COc1ccc(N2CN=C3SCC(=O)N3C2)cc1 | -4.24%
COc1ccc(C(C(O)C(=O)c2c[nH]c3ccccc23)N2CCN(c3ccc(OC)cc3)CC2)cc1 (configuration not stated) | 3.98%
CCOc1ccc(NC(=S)NC23CN4CN(CN(C4)C2)C3)cc1 | 19.1%
CCOC(=O)c1ccc(OC(=O)CCCCCN=C(N)N)cc1 | -8.62%
COc1ccccc1C(=O)NC(=Nc1nc2ccccc2o1)NC(=O)c1ccccc1OC | 8.05%
O=C(CN1CCN(c2ccc(F)cc2)CC1)N1CCC(Cc2ccccc2)CC1 | -6.61%
CC(=Nc1ccc(C)c(C)c1)C1=C(O)CSC1=O | -2.11%
CCOc1ccc(S(=O)(=O)N2CCN(C(=O)c3cc4c(s3)CCCC4)CC2)cc1 | -0.19%
COc1ccc(-c2ccc(=O)n(Cc3c(F)cccc3Cl)n2)cc1 | -1.26%
COc1ccc(NC(NC(=O)c2ccc(OC)cc2)C(Cl)(Cl)Cl)cc1 (configuration not stated) | -1.34%
Cc1nc2ccc(NC(=O)N(C(C)C)C(C)C)cc2s1 | -2.49%
CCOc1[nH]n(-c2ccccc2)c(=O)c1C=Nc1ccc(OC)cc1 | 2.32%
O=C(CCN1C(=O)C2CCCCC2C1=O)Nc1nc(-c2ccc(F)c(F)c2)cs1 (configuration not stated) | 4.25%
O=C(Sc1nnc(-c2ccccc2)o1)N1c2ccccc2Sc2ccccc21 | 14.5%

SMILES | inhibition
COc1ccc(OCc2nnc3n2N=C(c2ccccc2)C(CC(=O)O)S3)cc1 (configuration not stated) | -2.9%
COc1ccc(NC(=O)c2ccc(Cl)c(S(=O)(=O)N3CCc4ccccc4C3)c2)cn1 | -1.34%
CCOc1ccc(N(C(=O)/C=C/C(=O)Nc2cc(C)on2)C(C(=O)NC2CCCC2)c2ccccc2C)cc1 (configuration not stated) | 21.2%
CC(C)Cn1[nH]c2c3c(ccc2c1=O)C(=O)c1ccccc1C3=O | 6.42%
Cc1ccc(C(=O)Nc2cccc(C(F)(F)F)c2)cc1Nc1ncnc2nc[nH]c12 | 15%
Cc1ccc(Cl)cc1N1CCN(Cc2nc3ccsc3c(=O)[nH]2)CC1 | 7.19%
COc1ccc(-c2cc3ccccc3oc2=O)cc1NC(=O)c1ccc([N+](=O)[O-])o1 | 1.39%
COc1ccc(N2CCN(c3ccnc4cc(Cl)ccc34)CC2)cc1 | -0.33%
Fc1ccc(N/N=C2/CC(c3ccccc3)Oc3ccccc32)c(F)c1 (configuration not stated) | 5.36%
Oc1ccc2cc(Br)ccc2c1CN1CCCC1 | -3.14%
COc1ccc(-c2nc3ccccn3c2CN2CCN(c3ccccc3F)CC2)cc1 | 0.17%
CCOC(=O)C(=NC1CCS(=O)(=O)C1)NNc1ccc(Br)cc1 (configuration not stated) | -10.1%
CCOc1ccc(NC(C)c2cc(Cl)ccc2O)cc1 (configuration not stated) | 2.69%
Brc1cccc2sc(N3CCN(c4ccccc4)CC3)nc12 | 7.12%
NC(=O)/C(=N\OC(=O)c1ccco1)c1nc(-c2ccc(Br)cc2)cs1 | -1.01%
Cc1cccc(C)c1OCC(O)CN1CCC(CN2C(=O)c3cccc4cccc(c34)C2=O)CC1 (configuration not stated) | -1.32%
CC1(C)SC(=S)N(NC(=O)Nc2cccc3ccccc23)C1N(O)C(=O)Nc1ccccc1 (configuration not stated) | 6.93%
O=[N+]([O-])c1nn(-c2ccc(Cl)cc2)n(O)c1=NCc1cccnc1 | -6.84%
CCCCCCC(=O)N/N=C/c1ccc(Br)cc1 | 6.63%
CCCCCCSc1nsc(NC(=O)CC(C)C)n1 | 3.62%
COC(=O)Cc1ccc(NC(=S)Nc2ccccn2)cc1 | 2.82%
CCOc1ccc(NC(=S)Nc2cc(-c3ccccc3)[nH]n2)cc1 | 26.8%

SMILES | inhibition
CC(C)c1ccc2nc(N)sc2c1 | 0.13%
O=C(/C=C/c1ccc(Cl)cc1)N1CCN(c2ccc(Cl)cc2[N+](=O)[O-])CC1 | -4.08%
COC(=O)c1cc(NC(=O)c2c(F)c(F)c(F)c(F)c2F)cc(C(=O)OC)c1 | 4.27%
NC(=O)N1CCC2(CC1)NC(=O)N(c1ccccc1)N2 | -5.19%
O=C(/C=C/c1ccc(OCCCF)cc1)Nc1ccnc(-c2ccncc2)n1 | -1.8%
Cc1oc(C)c2c(=O)ccc3c(c12)OC(N)=C(C#N)C3c1ccccc1Cl (configuration not stated) | -20.1%
Cc1nn(C(C)(C)C)c(NC(=O)c2ccc(Cl)cc2Cl)c1Br | 0.12%
O=C(c1ccccc1)c1nn(-c2ccc(Cl)cc2)cc1C(=O)c1cc2ccccc2oc1=O | 9.58%
Cc1ccc(F)cc1CNC(=O)c1cc(COc2ccc3ncccc3c2)on1 | 2.7%
CCN(CC)S(=O)(=O)c1cc(C(=O)Oc2cccc(-c3cnc4ccccc4n3)c2)ccc1Br | -9.99%
Cc1cc(-n2c(C)cc(C(=O)COc3ccc4ccc(=O)oc4c3)c2C)no1 | -3.2%
COc1ccc(N/C=C(\C2OC(=O)c3ccccc32)[N+](=O)[O-])cc1 (configuration not stated) | -3.38%
CC(C)c1nc2scc(-c3ccc(Cl)cc3)c2c(=O)n1N | -7.39%
NN/C(=C\[N+](=O)[O-])Nc1ccc(Cl)cc1 | 24.2%
C/C(CC(=O)Nc1ccc2c(c1)OCCO2)=N\NC(=O)c1ccccc1F | -0.62%
Cc1ccc2c(c1)Oc1ccc(NC(=O)CCl)cc1C(=O)N2 | 3.7%
CCCc1cc(=O)[nH]c(SCC(=O)N2CCCC2=O)n1 | 6.69%
O=C(Nc1ccc(-n2cccc2)cc1)C1CC1 | 24.6%
O=c1c2ccc(Cl)cc2nc(-c2ccc([N+](=O)[O-])cc2)n1O | 21.4%
COc1ccc(N2CCN(Cc3cc4c(cc3O)CCC4)CC2)cc1 | 4%
C=CCn1c(N)cc(=O)nc1SC(CC)C(=O)Nc1ccc(C(C)=O)cc1 (configuration not stated) | 3.97%
C[C@H](O)[C@H](O)[C@H]1CNc2nc(N)[nH]c(=O)c2N1 | -11.6%

SMILES | inhibition
CCCCc1ccc(NC(=S)N2CCN(c3ncccn3)CC2)cc1 | 4.9%
COC(=O)Cc1ccc(NC(=O)c2ccc(Br)o2)cc1 | 0.53%
C=C(C)C1CCC(C)=C1COC(=O)Nc1ccccc1 (configuration not stated) | -12.8%
Cc1nc(SCC(=O)Nc2ccc(OCc3ccccc3)cc2)n[nH]1 | 0.31%
COc1ccc(-c2cc3n(n2)CCc2nc4ccccc4n2-3)cc1 | 26.8%
C/C(=C\C(=O)c1ccccc1)Nc1ccc(Cl)c(Br)c1 | -1.81%
COc1ccc(/C(O)=C/Sc2nnc(Cc3ccccc3)o2)cc1 | 4.86%
CCn1c2ccccc2c2cc(NC(=O)CN(C)CC(=O)Nc3ccc(N4CCOCC4)cc3)ccc21 | -3.49%
C=CCc1cccc2cc(C(=O)OCC(=O)c3ccccc3)c(=O)oc12 | 3.21%
COc1cc(/C=C2\C(=O)NN(c3ccc(C)cc3)C2=O)cc([N+](=O)[O-])c1O | 6.39%
O=C1CCC(=O)N1CNc1ccc(Oc2ccccc2)cc1 | 8.78%
O=C(OCc1ccccc1)c1cccc(-c2nnn(Cc3ccccc3)n2)c1 | -2.98%
O=C(CSc1n[nH]c(-c2ccccc2)n1)Nc1ccc(Br)cn1 | -23.1%
CN1CCN2c3ccccc3Cc3ccccc3C2C1 (configuration not stated) | 28.2%
O=c1c2c3c(sc2nc(N2CCNCC2)n1-c1cccc(Cl)c1)CCCCC3 | 13.2%
CC(C)(C)c1nc2sc3c(c2c(=O)o1)CCCC3 | 9.95%
CCCCOC(=O)c1c(C)oc2ccc(NS(=O)(=O)c3ccc4c5c(cccc35)C(=O)N4)cc12 | 23.8%
COC(OC)c1ccnc(-c2ccc(OC(=O)c3cccs3)cc2)n1 | -10.9%
CCOc1ccc(OCc2ccc(C(=O)N/N=C(\C)c3ccccn3)cc2)cc1 | 1.73%
